Screening results: PubChem, several laboratories
This is a sample that favours compounds with a hit; in the whole collection about 3% have one here.
MITF TRPM1 inh – MITF TRPM1 promoter inhibition in SK-MEL-5 cells; SK-MEL-5 TRPM1 promoter luciferase, 24 h; inhibition, % at 12.5 µM; hit rate 0.83% among 330,000; AID 488899;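 active means mean inhibition across replicates of 60% or more, whatever share of single replicates reaches that level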
PAX8 reporter – lowers PAX8-driven luciferase in RMG-I cells. inhibition, % at 12.6 µM. AID 652154. hit rate 1.2% among 360,000. RMG-I TPO-luciferase reporter, SteadyGlo, 24 h;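 active means mean replicate inhibition at least 60% with every replicate also reaching 60%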;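 further: luciferase light reporting Pax8 driven TPO promoter activity; plate controls were median of neutral control wells for no effect and mitoxantrone controls for full effect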
ABHD5-PLIN5 inh – inhibitors of human ABHD5-perilipin-5 interaction. Q00G26+Q8WTS1. hit rate 0.78% among 360,000. Split G. princeps luciferase complementation, luminescence, 4 h. inhibition, % at 4 µM. AID 602281;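 active means inhibition above the mean inhibition across every tested compound plus 3 SD, cut at about 22% in these data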;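 further: 0% = DMSO only wells and the 100% control is not disclosed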
Target sequence (Q00G26 whole entry, looked up): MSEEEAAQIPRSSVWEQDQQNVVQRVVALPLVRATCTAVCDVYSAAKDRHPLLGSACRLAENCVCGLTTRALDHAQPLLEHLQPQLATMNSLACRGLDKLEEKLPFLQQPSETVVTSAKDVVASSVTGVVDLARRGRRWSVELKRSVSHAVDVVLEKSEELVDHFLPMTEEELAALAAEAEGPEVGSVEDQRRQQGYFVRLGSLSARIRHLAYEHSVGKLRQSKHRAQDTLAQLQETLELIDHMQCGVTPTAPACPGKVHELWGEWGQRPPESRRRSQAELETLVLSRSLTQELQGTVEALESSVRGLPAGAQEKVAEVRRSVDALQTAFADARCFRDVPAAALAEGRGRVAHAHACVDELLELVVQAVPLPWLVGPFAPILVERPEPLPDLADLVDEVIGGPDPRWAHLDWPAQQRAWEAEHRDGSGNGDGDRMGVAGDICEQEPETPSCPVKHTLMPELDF
Target sequence (Q8WTS1 whole entry, looked up): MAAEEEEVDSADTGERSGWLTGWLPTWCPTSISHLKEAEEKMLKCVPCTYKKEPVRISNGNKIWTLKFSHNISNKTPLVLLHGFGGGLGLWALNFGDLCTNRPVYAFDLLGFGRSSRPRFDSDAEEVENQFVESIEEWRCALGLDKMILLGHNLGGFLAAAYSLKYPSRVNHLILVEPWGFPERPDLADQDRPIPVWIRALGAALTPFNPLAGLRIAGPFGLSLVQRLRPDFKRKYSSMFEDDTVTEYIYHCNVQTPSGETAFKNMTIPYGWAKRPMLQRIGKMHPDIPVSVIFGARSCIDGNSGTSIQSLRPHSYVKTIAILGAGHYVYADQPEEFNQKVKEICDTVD
Peg3 prom inh-1 – inhibitors of Peg3 promoter | inhibition, % at 20 µM | hit rate 1.7% among 360,000 | HeLa PEG-Prom luciferase reporter, luminescence, overnight;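 active means inhibition of at least 50% at 20 µM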
Shn3 inh set2 – Schnurri-3 reporter inhibition in Clone20 osteoblasts; hit rate 0.52% among 360,000; AID 588674; inhibition, % at 12.5 µM; Clone20 osteoblast Shn3 3'UTR firefly luciferase, 24 h;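 active means mean inhibition of at least 75% with every replicate also reaching 75%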;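 further: 0% = median of neutral control wells and 100% = pilot-screen positive control compound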
EWS-Fli block – EWS/Fli transcriptional activity inhibition; A673 NR0B1-luciferase reporter, viability-normalised; inhibition, % at 12.6 µM; hit rate 0.67% among 350,000;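 active means mean inhibition of at least 50% after viability correction, with every replicate also passing that limit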;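 further: firefly luciferase signal divided by Alamar Blue viability fluorescence both relative to DMSO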
Peg3 prom inh-2 – confirmation of Peg3 promoter inhibitors. shares compounds with Peg3 prom inh-1. HeLa PEG-Prom luciferase reporter, luminescence, overnight. inhibition, % at 20 µM. hit rate 84% among 1,300. AID 602417;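 active means at 20 µM dose, 40% or more inhibition averaged across four replicates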
* hit, by the source's call.

Screening CCCc1cn([C@@H]2C[C@@H]3O[C@H](CO)CC[C@@H]3O[C@@H]2CCc2ccc(-c3cccc(OC)c3)cc2)nn1 returned PAX8 reporter -1.
CCCCC(=O)NC(c1ccc(Cl)cc1)c1ccc2cccnc2c1O (stereo not given) was read as PAX8 reporter 73*, ABHD5-PLIN5 inh 22*, Peg3 prom inh-1 62*, Shn3 inh set2 86*, EWS-Fli block 37 and Peg3 prom inh-2 69*.
Cc1noc(C)c1NC(=O)NCC[C@H]1CC[C@@H](NC(=O)Nc2cccc(Cl)c2)[C@@H](CO)O1 was read as PAX8 reporter 1 and EWS-Fli block -4.
COc1ccccc1NCC(O)Cn1c2ccccc2c2ccccc21 (stereo not given) was read as MITF TRPM1 inh -5, PAX8 reporter 17, ABHD5-PLIN5 inh 4, Peg3 prom inh-1 36 and Shn3 inh set2 -2.
`COc1ccc([C@@H]2CC(=O)c3c(O)cc(O)cc3O2)cc1O` gave MITF TRPM1 inh -47, PAX8 reporter -109, ABHD5-PLIN5 inh -5, Peg3 prom inh-1 -173, Shn3 inh set2 -55 and EWS-Fli block -5.
Screening O=C(C1CCN(c2ncnc3c2nc2n3CCCCC2)CC1)N1CCN(c2ccccc2F)CC1 returned MITF TRPM1 inh 0, PAX8 reporter 19, ABHD5-PLIN5 inh 2, Peg3 prom inh-1 20, Shn3 inh set2 17 and EWS-Fli block 7.
Screening CN(C)c1ccc(C(=O)C=Cc2ccc([N+](=O)[O-])cc2)cc1 returned PAX8 reporter -12, ABHD5-PLIN5 inh 3, Peg3 prom inh-1 -50, Shn3 inh set2 -14 and EWS-Fli block -6.
For CN1CCN(S(=O)(=O)c2ccc(NC(=O)Nc3cccc(Cl)c3)cc2)CC1 the results were MITF TRPM1 inh -10, ABHD5-PLIN5 inh 9, Peg3 prom inh-1 -7 and Shn3 inh set2 -16.
For C/C=C(\C)C(=O)NCCN1C2=NC[C@H](Cc3ccccc3)N2C[C@@H]1Cc1ccc(OC)cc1 the results were MITF TRPM1 inh -3, PAX8 reporter -3, ABHD5-PLIN5 inh -12, Peg3 prom inh-1 -16, Shn3 inh set2 -3 and EWS-Fli block 1.
Screening CCCCCCN1C=CC(=C2C(=O)c3ccccc3C2=O)C=C1 returned MITF TRPM1 inh 80*, PAX8 reporter 67*, ABHD5-PLIN5 inh 1, Peg3 prom inh-1 58*, Shn3 inh set2 68, EWS-Fli block 79* and Peg3 prom inh-2 43*.
For COc1ccc(Br)cc1C(=O)Nc1ccc(NC(=O)c2ccco2)cc1 the results were MITF TRPM1 inh -7, ABHD5-PLIN5 inh 4, Peg3 prom inh-1 -21 and Shn3 inh set2 26.
Screening O=C(Nc1ccccc1)c1cn2ccccc2n1 returned MITF TRPM1 inh 2, PAX8 reporter -17, ABHD5-PLIN5 inh 11, Peg3 prom inh-1 -36, Shn3 inh set2 -19 and EWS-Fli block 30.
For CC(C)CC(N)c1csc(Nc2ccc(C(=O)c3ccccc3)cc2)n1 (stereo not given) the results were ABHD5-PLIN5 inh 11, Peg3 prom inh-1 53*, Shn3 inh set2 49, EWS-Fli block 12 and Peg3 prom inh-2 94*.
`CC(C)CC1C(=O)N(Cc2cn(CCC3OCCO3)nn2)CCS(=O)(=O)N1Cc1ccc(-c2ccc(F)cc2)cc1` (stereo not given) gave PAX8 reporter 1, ABHD5-PLIN5 inh 8, Peg3 prom inh-1 50*, Shn3 inh set2 11, EWS-Fli block 6 and Peg3 prom inh-2 55*.
Screening COc1ccc(OCC(O)CNC(C)c2ccccc2)cc1 (stereo not given) returned MITF TRPM1 inh -14, PAX8 reporter -24, ABHD5-PLIN5 inh -16, Peg3 prom inh-1 -6, Shn3 inh set2 -1 and EWS-Fli block 0.
Screening CC(C)C#Cc1ccc2c(c1)O[C@H](CN(C)C(=O)C1CC1)[C@H](C)CN([C@H](C)CO)S2(=O)=O returned EWS-Fli block 2.
For CCCN(CC(=O)Nc1ccccc1C)C(=O)CCl the results were MITF TRPM1 inh 63*, PAX8 reporter 61*, ABHD5-PLIN5 inh -4, Peg3 prom inh-1 64*, Shn3 inh set2 3, EWS-Fli block 40 and Peg3 prom inh-2 46*.
For Cc1noc(C)c1S(=O)(=O)Nc1ccc2c(c1)C(=O)N([C@@H](C)CO)C[C@@H](C)[C@@H](CN(C)Cc1ccc3c(c1)OCO3)OCCCC[C@H](C)O2 the results were PAX8 reporter 7 and EWS-Fli block -5.
Screening CCCC(=O)NC(c1ccc(C)cc1)c1ccc2cccnc2c1O (stereo not given) returned ABHD5-PLIN5 inh 13, Peg3 prom inh-1 63*, Shn3 inh set2 74 and Peg3 prom inh-2 67*.
`CO[C@@H]1CN(C)C(=O)c2cc(NC(=O)c3nc4ccccc4s3)ccc2OC[C@@H](C)N(Cc2ccccc2)C[C@H]1C` gave PAX8 reporter 11 and EWS-Fli block 12.
COc1ccc(-n2c(O)c(/C=N/Nc3nc(C)cc(C)n3)c3ccccc3c2=O)cc1OC was read as MITF TRPM1 inh 40, PAX8 reporter 54, ABHD5-PLIN5 inh -1, Peg3 prom inh-1 56*, Shn3 inh set2 91*, EWS-Fli block 19 and Peg3 prom inh-2 45*.
Screening Cc1ccc2nc(-c3ccc4c(c3)OCCO4)cn2c1 returned MITF TRPM1 inh 84*, PAX8 reporter 87*, ABHD5-PLIN5 inh 0, Peg3 prom inh-1 91*, Shn3 inh set2 66, EWS-Fli block 22 and Peg3 prom inh-2 93*.
Screening COc1cc(/C=C/c2ccc3cccc(O)c3n2)c(Br)cc1O returned MITF TRPM1 inh 1, PAX8 reporter -6, ABHD5-PLIN5 inh -9, Peg3 prom inh-1 98*, Shn3 inh set2 -10, EWS-Fli block -2 and Peg3 prom inh-2 92*.
Screening NC(c1csc(Nc2ncccn2)n1)C1CCCCC1 (stereo not given) returned PAX8 reporter -4, ABHD5-PLIN5 inh 6, Peg3 prom inh-1 -7, Shn3 inh set2 -5 and EWS-Fli block -17.
Screening CC(=O)c1c(C)nc2ccccc2c1N returned MITF TRPM1 inh -5, ABHD5-PLIN5 inh 6, Peg3 prom inh-1 10 and Shn3 inh set2 -1.
Screening CCCCCCCCCC[N+](C)(C)CC/C=C1/c2ccccc2Sc2ccc(Cl)cc21 returned MITF TRPM1 inh 8, ABHD5-PLIN5 inh 6, Peg3 prom inh-1 108*, Shn3 inh set2 87* and Peg3 prom inh-2 100*.
`NC(=O)CC(NC(=O)Cc1cccc2ccccc12)c1ccc(NCCOc2ccccc2)c([N+](=O)[O-])c1` (stereo not given) gave MITF TRPM1 inh -16, PAX8 reporter -16, ABHD5-PLIN5 inh -1, Peg3 prom inh-1 54*, Shn3 inh set2 14, EWS-Fli block 7 and Peg3 prom inh-2 27.
Screening Cc1ccc(-c2cc3c(N=O)c4ccccc4c-3n[nH]2)cc1 returned MITF TRPM1 inh 74*, PAX8 reporter -79, ABHD5-PLIN5 inh -2, Peg3 prom inh-1 59*, Shn3 inh set2 64, EWS-Fli block 80* and Peg3 prom inh-2 69*.
Cc1cnc(NC(=O)c2ccc3c(c2)OCCO3)s1 was read as MITF TRPM1 inh 82*, PAX8 reporter 99*, ABHD5-PLIN5 inh -7, Peg3 prom inh-1 87*, Shn3 inh set2 79, EWS-Fli block 77* and Peg3 prom inh-2 81*.
